# According to the supplement of paper PMC10849652:
# Of roughly 7,900 targets only a part is listed; those with a hit were picked by preference. About 0.6% of all pairs of compound and target were hits. Unmarked numbers belong to inactive results.
# Legend:
# Assay in all cases: log2 fold change, soluble protein after heating vs DMSO (PISA); higher = thermal stabilisation; K562 cells, 10 uM, 30 min; active = over 0.2 and 3.5 SD of the protein, either way, in both replicates (recomputed)
# [1] = compound: CC[C@@H]1C(=O)N(C)c2cnc(Nc3ccc(C(=O)NC4CCN(C)CC4)cc3OC)nc2N1C1CCCC1
# How it was run: (§1)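 Aliquots of K562 cells (2×10^6 cells/mL) treated with 10 μM compound for 30 min were heated for 3 min over 48°C-58°C. After pooling and extraction in PBS with 0.5% NP-40 at 4°C, soluble protein from a 21,000xg, 90 min spin was quantified by TMTpro 16plex LC-MS/MS with channel sums equalised. Thermal stability is expressed against control samples, from duplicates, as a log2 fold change.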
# volasertib = compound: CC[C@@H]1C(=O)N(C)c2cnc(Nc3ccc(C(=O)N[C@H]4CC[C@H](N5CCN(CC6CC6)CC5)CC4)cc3OC)nc2N1C(C)C [volasertib]
# How it was run: as §1
# [2] = compound: CC[C@H](C)N1C=C(C2=C(C=C(C=C21)C3=CN=C(C=C3)N4CCNCC4)C(=O)NCC5=C(C=C(NC5=O)C)C)C
# How it was run: as §1
# epoxomicin = compound: CC[C@H](C)[C@@H](C(=O)N[C@@H]([C@@H](C)O)C(=O)N[C@@H](CC(C)C)C(=O)[C@]1(CO1)C)NC(=O)[C@H]([C@@H](C)CC)N(C)C(=O)C [epoxomicin]
# How it was run: as §1
# [3] = compound: CCn1c(C(=O)N(C2CC2)C2CC2)cc2c3c(ncn3C)c(Nc3cc(C)n(C)n3)nc21
# How it was run: as §1
# [4] = compound: CCn1cc(-c2ccnc3[nH]c(-c4cccc(CN(C)C)c4)cc23)c(-c2ccc(NC(=O)N(C)C)cc2)n1
# How it was run: as §1
# [5] = compound: CN(C)CC(=O)Nc1ccc2[nH]c(=O)c3ccccc3c2c1
# How it was run: as §1
# rosiglitazone = compound: CN(CCOC1=CC=C(C=C1)C[C@H]2C(=O)NC(=O)S2)C3=CC=CC=N3 (racemic) [rosiglitazone]
# How it was run: as §1
# [6] = compound: CN1C2=C(C3=C1C(=O)N(N=C3)CC4=CC(=CC=C4)N)SC(=C2)S(=O)C
# How it was run: as §1
# [7] = compound: CN1CCC(CNc2ccc3ncc(-c4cccc(OC(F)(F)F)c4)n3n2)CC1
# How it was run: as §1
# saracatinib = compound: CN1CCN(CCOc2cc(OC3CCOCC3)c3c(Nc4c(Cl)ccc5c4OCO5)ncnc3c2)CC1 [saracatinib]
# How it was run: as §1
# sotrastaurin = compound: CN1CCN(c2nc(C3=C(c4c[nH]c5ccccc45)C(=O)NC3=O)c3ccccc3n2)CC1 [sotrastaurin]
# How it was run: as §1
# alvocidib = compound: CN1CC[C@H](c2c(O)cc(O)c3c(=O)cc(-c4ccccc4Cl)oc23)[C@H](O)C1 [alvocidib]
# How it was run: as §1
# Tubastatin A = compound: CN1CCc2c(c3ccccc3n2Cc2ccc(C(=O)NO)cc2)C1 [Tubastatin A]
# How it was run: as §1
# [8] = compound: CNC(=O)C1=CC=CC=C1NC2=NC(=NC=C2Cl)NC3=C(C=C(C=C3)N4CCOCC4)OC
# How it was run: as §1
# defactinib = compound: CNC(=O)c1ccc(Nc2ncc(C(F)(F)F)c(NCc3nccnc3N(C)S(C)(=O)=O)n2)cc1 [defactinib]
# How it was run: as §1
# rucaparib = compound: CNCc1ccc(-c2[nH]c3cc(F)cc4c3c2CCNC4=O)cc1 [rucaparib]
# How it was run: as §1
# [9] = compound: CNc1nc(-c2ccc3c(N)n[nH]c3c2)cc(N2C[C@@H](C(=O)NC3CCCCC3)CC[C@H]2C)n1
# How it was run: as §1
# encorafenib = compound: COC(=O)N[C@@H](C)CNc1nccc(-c2cn(C(C)C)nc2-c2cc(Cl)cc(NS(C)(=O)=O)c2F)n1 [encorafenib]
# How it was run: as §1
# [10] = compound: COC(=O)[C@H](CCSC)NC(=O)C1=C(C=C(C=C1)NC[C@H](CS)N)C2=CC=CC=C2
# How it was run: as §1
# UniProt P49914, sequence (P49914 whole entry, looked up): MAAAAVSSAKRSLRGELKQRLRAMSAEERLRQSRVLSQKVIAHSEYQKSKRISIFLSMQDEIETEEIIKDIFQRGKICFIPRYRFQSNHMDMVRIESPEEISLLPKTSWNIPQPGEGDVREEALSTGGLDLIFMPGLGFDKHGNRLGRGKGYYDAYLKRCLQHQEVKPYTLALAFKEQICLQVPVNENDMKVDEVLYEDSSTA
# UniProt Q16621, sequence (Q16621 whole entry, looked up): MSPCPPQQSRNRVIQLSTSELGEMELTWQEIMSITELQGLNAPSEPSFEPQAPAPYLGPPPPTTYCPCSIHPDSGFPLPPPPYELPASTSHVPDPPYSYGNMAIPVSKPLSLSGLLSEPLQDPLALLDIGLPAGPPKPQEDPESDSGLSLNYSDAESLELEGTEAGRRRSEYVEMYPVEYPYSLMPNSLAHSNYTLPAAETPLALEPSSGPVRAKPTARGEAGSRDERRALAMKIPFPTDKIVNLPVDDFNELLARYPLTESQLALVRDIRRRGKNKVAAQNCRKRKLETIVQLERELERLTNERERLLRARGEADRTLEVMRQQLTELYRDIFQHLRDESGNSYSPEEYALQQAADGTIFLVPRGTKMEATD
# UniProt O43847, sequence (O43847 whole entry, looked up): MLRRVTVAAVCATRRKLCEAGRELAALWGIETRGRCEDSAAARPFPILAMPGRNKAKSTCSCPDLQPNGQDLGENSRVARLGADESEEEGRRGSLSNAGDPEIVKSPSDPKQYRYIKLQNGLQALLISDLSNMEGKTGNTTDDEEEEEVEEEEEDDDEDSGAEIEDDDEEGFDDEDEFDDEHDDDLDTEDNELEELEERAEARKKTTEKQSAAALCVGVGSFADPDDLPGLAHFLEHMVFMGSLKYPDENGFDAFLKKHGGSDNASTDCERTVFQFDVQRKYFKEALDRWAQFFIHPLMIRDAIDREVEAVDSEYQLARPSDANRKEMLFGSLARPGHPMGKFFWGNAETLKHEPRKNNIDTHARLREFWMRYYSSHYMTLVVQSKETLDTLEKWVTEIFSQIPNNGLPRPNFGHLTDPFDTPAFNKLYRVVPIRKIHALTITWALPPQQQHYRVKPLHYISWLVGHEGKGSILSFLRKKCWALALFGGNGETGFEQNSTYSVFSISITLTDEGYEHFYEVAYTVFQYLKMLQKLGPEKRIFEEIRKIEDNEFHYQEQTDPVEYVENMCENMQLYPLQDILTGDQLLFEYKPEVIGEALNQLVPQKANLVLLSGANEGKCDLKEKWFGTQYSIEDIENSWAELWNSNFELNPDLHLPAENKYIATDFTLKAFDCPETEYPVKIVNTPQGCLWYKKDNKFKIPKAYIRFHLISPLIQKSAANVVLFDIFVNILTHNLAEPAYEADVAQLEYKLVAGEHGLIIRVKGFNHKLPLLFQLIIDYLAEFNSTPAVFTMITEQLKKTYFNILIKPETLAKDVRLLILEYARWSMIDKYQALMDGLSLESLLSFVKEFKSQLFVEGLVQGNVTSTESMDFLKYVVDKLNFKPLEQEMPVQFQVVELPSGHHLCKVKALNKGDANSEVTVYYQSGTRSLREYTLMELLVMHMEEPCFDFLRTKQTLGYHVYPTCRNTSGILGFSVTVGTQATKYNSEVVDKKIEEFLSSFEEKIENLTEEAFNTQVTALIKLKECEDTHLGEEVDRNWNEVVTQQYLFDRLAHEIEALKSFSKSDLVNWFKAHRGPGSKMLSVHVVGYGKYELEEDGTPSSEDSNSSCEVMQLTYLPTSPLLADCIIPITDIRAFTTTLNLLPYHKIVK
# UniProt O95182, sequence (O95182 whole entry, looked up): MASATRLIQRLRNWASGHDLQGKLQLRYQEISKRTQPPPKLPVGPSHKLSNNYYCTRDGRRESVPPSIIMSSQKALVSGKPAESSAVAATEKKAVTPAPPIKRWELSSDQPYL
# UniProt P52701, sequence (P52701 whole entry, looked up): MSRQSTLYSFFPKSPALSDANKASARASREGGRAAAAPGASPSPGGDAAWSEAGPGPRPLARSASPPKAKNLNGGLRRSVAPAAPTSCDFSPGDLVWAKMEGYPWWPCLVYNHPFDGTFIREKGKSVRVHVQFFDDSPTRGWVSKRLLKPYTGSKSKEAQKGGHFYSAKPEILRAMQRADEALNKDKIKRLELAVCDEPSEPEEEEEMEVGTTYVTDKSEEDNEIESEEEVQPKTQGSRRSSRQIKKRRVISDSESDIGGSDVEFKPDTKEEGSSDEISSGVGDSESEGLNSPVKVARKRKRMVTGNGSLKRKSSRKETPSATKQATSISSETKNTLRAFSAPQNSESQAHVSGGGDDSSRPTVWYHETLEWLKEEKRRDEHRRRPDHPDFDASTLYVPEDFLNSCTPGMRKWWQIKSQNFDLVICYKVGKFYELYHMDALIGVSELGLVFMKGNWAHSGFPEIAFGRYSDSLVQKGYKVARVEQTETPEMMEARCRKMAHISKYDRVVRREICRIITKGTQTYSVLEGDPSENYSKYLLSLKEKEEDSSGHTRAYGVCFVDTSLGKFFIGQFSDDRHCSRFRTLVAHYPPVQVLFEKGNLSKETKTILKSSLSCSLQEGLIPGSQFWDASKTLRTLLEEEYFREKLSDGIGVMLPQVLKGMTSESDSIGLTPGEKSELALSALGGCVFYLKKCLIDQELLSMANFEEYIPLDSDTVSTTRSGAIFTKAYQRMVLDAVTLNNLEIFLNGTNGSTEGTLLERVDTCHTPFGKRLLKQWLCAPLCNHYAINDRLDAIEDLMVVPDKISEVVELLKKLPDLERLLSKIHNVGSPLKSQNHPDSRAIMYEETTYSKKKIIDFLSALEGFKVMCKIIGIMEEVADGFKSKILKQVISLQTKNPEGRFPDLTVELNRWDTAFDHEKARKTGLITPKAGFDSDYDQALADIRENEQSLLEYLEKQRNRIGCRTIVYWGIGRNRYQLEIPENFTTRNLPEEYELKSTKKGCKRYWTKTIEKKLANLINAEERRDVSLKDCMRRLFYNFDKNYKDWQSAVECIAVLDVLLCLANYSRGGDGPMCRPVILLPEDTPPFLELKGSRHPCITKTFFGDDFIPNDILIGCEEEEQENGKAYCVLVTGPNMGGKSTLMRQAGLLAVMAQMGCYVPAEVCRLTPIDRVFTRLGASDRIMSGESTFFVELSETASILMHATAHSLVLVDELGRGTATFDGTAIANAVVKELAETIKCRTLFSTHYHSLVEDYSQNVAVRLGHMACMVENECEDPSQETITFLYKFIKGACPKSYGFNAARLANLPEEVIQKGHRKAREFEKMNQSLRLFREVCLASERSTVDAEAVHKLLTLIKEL
# UniProt P84157, sequence (P84157 whole entry, looked up): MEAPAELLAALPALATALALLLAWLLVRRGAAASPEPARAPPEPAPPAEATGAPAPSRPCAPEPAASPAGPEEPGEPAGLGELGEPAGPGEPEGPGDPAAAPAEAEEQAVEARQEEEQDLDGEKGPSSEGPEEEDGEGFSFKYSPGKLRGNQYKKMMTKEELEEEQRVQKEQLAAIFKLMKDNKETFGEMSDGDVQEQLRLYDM
# UniProt Q12769, sequence (Q12769 whole entry, looked up): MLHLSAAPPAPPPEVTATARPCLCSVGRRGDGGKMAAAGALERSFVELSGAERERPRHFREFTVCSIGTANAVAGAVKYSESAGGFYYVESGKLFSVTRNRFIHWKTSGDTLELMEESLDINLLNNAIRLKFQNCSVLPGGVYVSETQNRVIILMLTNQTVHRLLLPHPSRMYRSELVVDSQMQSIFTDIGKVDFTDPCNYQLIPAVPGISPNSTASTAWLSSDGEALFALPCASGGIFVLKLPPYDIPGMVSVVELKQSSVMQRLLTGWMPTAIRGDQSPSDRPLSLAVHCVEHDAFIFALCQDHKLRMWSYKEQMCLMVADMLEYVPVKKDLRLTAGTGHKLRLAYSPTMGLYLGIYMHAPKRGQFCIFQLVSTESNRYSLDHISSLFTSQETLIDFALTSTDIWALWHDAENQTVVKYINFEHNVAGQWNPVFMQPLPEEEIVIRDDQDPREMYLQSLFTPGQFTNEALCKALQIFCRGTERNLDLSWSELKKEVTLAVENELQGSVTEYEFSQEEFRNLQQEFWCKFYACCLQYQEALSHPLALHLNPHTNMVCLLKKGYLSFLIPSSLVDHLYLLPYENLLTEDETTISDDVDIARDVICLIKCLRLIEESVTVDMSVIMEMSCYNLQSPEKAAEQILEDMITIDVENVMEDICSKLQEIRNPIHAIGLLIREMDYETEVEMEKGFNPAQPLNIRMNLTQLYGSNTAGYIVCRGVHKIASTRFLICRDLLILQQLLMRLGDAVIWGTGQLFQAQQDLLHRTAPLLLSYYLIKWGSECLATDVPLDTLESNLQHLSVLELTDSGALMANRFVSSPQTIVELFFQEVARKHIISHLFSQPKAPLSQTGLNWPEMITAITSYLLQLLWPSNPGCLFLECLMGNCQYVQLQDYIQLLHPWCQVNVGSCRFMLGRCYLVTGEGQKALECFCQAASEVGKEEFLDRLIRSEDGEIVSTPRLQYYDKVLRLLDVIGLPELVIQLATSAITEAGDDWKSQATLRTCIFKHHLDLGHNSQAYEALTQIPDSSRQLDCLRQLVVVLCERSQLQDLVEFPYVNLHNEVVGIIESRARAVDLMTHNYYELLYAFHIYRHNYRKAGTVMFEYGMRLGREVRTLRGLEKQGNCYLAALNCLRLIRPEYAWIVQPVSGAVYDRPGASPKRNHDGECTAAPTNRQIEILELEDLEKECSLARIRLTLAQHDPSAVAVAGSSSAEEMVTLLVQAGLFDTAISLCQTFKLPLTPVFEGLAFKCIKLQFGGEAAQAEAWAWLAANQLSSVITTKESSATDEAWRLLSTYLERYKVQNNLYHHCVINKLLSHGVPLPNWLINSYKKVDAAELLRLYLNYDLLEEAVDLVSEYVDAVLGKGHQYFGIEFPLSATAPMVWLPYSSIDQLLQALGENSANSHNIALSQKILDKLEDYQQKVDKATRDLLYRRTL
# UniProt Q86WQ0, sequence (Q86WQ0 whole entry, looked up): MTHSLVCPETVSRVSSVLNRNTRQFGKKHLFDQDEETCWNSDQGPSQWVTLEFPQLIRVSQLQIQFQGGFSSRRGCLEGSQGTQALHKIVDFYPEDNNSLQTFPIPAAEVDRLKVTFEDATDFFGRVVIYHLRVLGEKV
Target,log2 fold change [1],log2 fold change (volasertib),log2 fold change [2],log2 fold change (epoxomicin),log2 fold change [3],log2 fold change [4],log2 fold change [5],log2 fold change (rosiglitazone),log2 fold change [6],log2 fold change [7],log2 fold change (saracatinib),log2 fold change (sotrastaurin),log2 fold change (alvocidib),log2 fold change (Tubastatin A),log2 fold change [8],log2 fold change (defactinib),log2 fold change (rucaparib),log2 fold change [9],log2 fold change (encorafenib),log2 fold change [10]
NTMT1 (UniProt Q9BV86),-0.047,-0.004,0.051,0.092,0.005,-0.141,0.081,-0.022,-0.037,0.099,-0.048,0.055,-0.104,-0.071,-0.032,-0.081,0.169,0.184,0.06,-0.157
NUP107 (UniProt P57740),0.038,-0.182,0.106,-0.053,-0.069,0.169,-0.048,0.057,0.053,0.628 (active),-0.017,-0.103,-0.056,0.067,0.023,-0.081,0.041,0.02,0.111,0
NRDC isoform 2 (UniProt O43847),-0.18,-0.371 (active),0.069,0.038,-0.067,-0.087,0.055,0.073,0,-0.087,-0.024,-0.028,-0.078,-0.009,-0.033,-0.077,0.092,0.01,0.024,-0.076
MPP1 (UniProt Q00013),-0.039,-0.112,0.063,0.058,-0.025,-0.051,0.011,0.051,0.043,-0.256 (active),-0.023,-0.085,-0.022,0.051,0.073,-0.082,0.104,0.059,0.067,-0.047
OXSM (UniProt Q9NWU1),-0.063,-0.017,-0.022,0.018,-0.048,-0.003,-0.005,0.02,-0.025,0.058,0.095,0.067,-0.046,-0.01,0.038,-0.059,-0.018,-0.033,-0.007,-0.019
NDUFA7 (UniProt O95182),-0.19,-0.109,-0.023,0.052,0,0.011,0.01,-0.02,0.027,-0.324 (active),-0.037,0.047,-0.01,-0.148,-0.042,0,0.046,-0.031,-0.042,-0.008
NUP160 (UniProt Q12769),-0.109,-0.62 (active),0.005,-0.049,-0.01,0.04,0.007,0.03,-0.033,0.014,0.155,-0.141,-0.078,0,0.004,-0.11,0.019,-0.018,0.038,0.003
NUDT1 (UniProt P36639),0.971 (active),1.35 (active),-0.012,-0.039,-0.113,-0.19,0.06,0.054,-0.088,0.157,0.068,0.043,-0.038,0.193,0.05,0.019,0.416,0.196,-0.03,-0.074
MSH6 (UniProt P52701),-0.306,-0.683 (active),0.227,0.097,-0.127,-0.089,0.172,0.179,-0.044,-0.261,-0.142,-0.278,-0.255,0.127,-0.049,-0.379,-0.014,0.102,0.141,-0.098
MTHFS (UniProt P49914),0.082,0.236 (active),0.034,0.11,0.031,0.02,0.034,0.046,-0.022,-0.019,-0.023,-0.017,-0.078,0.043,0.065,-0.053,0.013,-0.004,0.007,0.014
NDUFA4 (UniProt O00483),0.033,0.042,-0.019,0.369 (active),0.09,0.019,-0.039,-0.026,0.018,0.101,0.021,0.021,0.022,-0.029,0.009,-0.03,-0.106,-0.129,-0.04,0.001
NFE2 (UniProt Q16621),-0.136,-0.227,0.018,0.173,0.012,0.084,0.273,0,-0.015,-0.145,0.011,-0.096,-0.182,0.093,-0.025,-0.037,-0.075,-0.065,0.018,-0.06
MXRA7 (UniProt P84157),0.04,0.08,-0.11,-0.034,0.038,-0.042,0.124,0.037,-0.114,0.113,0.127,0.027,0.048,-0.02,0.007,-0.104,-0.093,-0.033,0.008,-0.025
OAT (UniProt P04181),0.049,0.1,0.021,0.043,-0.041,-0.1,0.004,-0.006,-0.102,-0.164,-0.002,-0.016,-0.125,0.013,0.084,-0.058,-0.047,-0.04,-0.061,0.024
NR2C2AP isoform 2 (UniProt Q86WQ0),-0.108,-0.061,-0.018,0.023,-0.055,0.018,0,0.039,-0.223,-0.152,0.086,0.018,-0.089,0.099,0.027,-0.106,-0.031,0.073,-0.048,-0.115
MRPL46 (UniProt Q9H2W6),0.209,0.302,0.034,0.015,0.075,-0.04,0.014,-0.017,0.061,0.12,-0.071,-0.073,0.016,0.037,0.29 (active),0.043,0.058,0.115,0.045,-0.026
